In PubChem BioAssay (Tox21):
Records with an inconclusive call do not appear. The source made the active and inactive calls. Unless noted, calls come from the whole dose curve; as a rule, active = well fitted curve in the direction sought with a large enough effect in the repeat runs; inconclusive = weak or mixed curves; inactive = no such curve, though single readings can be large; an effect the other way counts as inactive or inconclusive.

How the values were obtained:
[1] = qHTS assay to identify aromatase inhibitors - cell viability counter screen (AID 743084);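 note: cells stimulated with testosterone during compound exposure; nearly all actives have a fitted effect of over 55% in size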
[2] = molecular target: Aryl hydrocarbon receptor (Homo sapiens) (UniProt P35869); assay: qHTS assay to identify small molecule that activate the aryl hydrocarbon receptor (AhR) signaling pathway (AID 743085);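 note: HG2L7.5c1 human HepG2 liver cells with stably integrated DRE-driven firefly reporter; series mostly up to about 70 µM; nearly all actives have a fitted effect of over 15% in size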
Procedure, shortened: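 Compounds were tested in HepG2 hepatocellular carcinoma cells harbouring a stably integrated luciferase gene under control of 20 DREs. Increased reporter signal after 24 h treatment at 37C was taken as AhR activation.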

[3] = qHTS assay to identify small molecule that activate the aryl hydrocarbon receptor (AhR) signaling pathway - cell viability counter screen (AID 743086);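 note: HepG2 liver cells carrying the AhR DRE luciferase reporter; series mostly up to about 70 µM; nearly all actives have a fitted effect of over 45% in size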
Procedure, shortened: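 HepG2-AhR-luc (HG2L7.5c1) cells, 4000/well, were preincubated 5 h at 37C, exposed to compound in qHTS format for 24 hr at 37C, then given CellTiter-Fluor for 30 min; viability was read as fluorescence in the reporter wells.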

[4] = molecular target: Peroxisome proliferator-activated receptor gamma (Homo sapiens) (UniProt P37231); assay: qHTS assay to identify small molecule agonists of the peroxisome proliferator-activated receptor gamma (PPARg) signaling pathway (AID 743094; active = well fitted activation curve with a large enough effect in the signal ratio in the repeat runs, not every such curve was filed as active; the % refers to the signal ratio)
Procedure, shortened: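 Stably transfected HEK293H cells (GeneBLAzer PPARg UAS-bla) were incubated with test substances for 17 h at 37C after a 5 h pre-incubation; beta-lactamase activity was then detected by FRET substrate fluorescence.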

[5] = qHTS assay to identify small molecule antagonists of the peroxisome proliferator-activated receptor gamma (PPARg) signaling pathway - cell viability counter screen (AID 743194); note: nearly all actives have a fitted effect of over 55% in size
Procedure, shortened: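 PPARg-UAS-bla HEK293H cells were plated, rested 5 h at 37 C, then treated with compounds plus rosiglitazone (50 nM final) for 17 h at 37 C; viability was then read by CellTiter-Glo luminescence after 30 min at room temperature.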

[6] = qHTS assay for small molecule agonists of the antioxidant response element (ARE) signaling pathway (AID 743202; active = well fitted activation curve with a large enough effect in the signal ratio in the repeat runs, not every such curve was filed as active; the % refers to the signal ratio)
Procedure, shortened: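 Compounds delivered in DMSO to ARE-bla HepG2 cells (2,000 cells/well, pre-incubated 5 h) and left 16 h at 37 C. LiveBLAzer B/G FRET substrate then added for 2 h at RT before fluorescence reading.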

[7] = qHTS assay for small molecule agonists of the antioxidant response element (ARE) signaling pathway - cell viability counter screen (AID 743203; calls by dose curve; note: nearly all actives have a fitted effect of over 55% in size)
Procedure, shortened: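 Cells (ARE-bla HepG2, 2,000/well) receive DMSO-dissolved compounds after a 5 hrs rest. Plates incubate 16 hrs at 37C/5% CO2. CellTiter-Glo luminescence is then recorded after 30 min at room temperature.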

[8] = qHTS assay for small molecule activators of the heat shock response signaling pathway - cell viability counter screen (AID 743209); note: nearly all actives have a fitted effect of over 50% in size
Procedure, shortened: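 Quantitative HTS format, Tox21 10K library. HeLa cells carrying an HSE-driven beta-lactamase reporter were treated 5 h at 37 C, then assessed for viability by CellTiter-Glo luminescence.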

[9] = qHTS assay for small molecule activators of the heat shock response signaling pathway (AID 743210; active = well fitted activation curve with a large enough effect in the signal ratio in the repeat runs, with a control signal flat, not every such curve was filed as active; the % refers to the signal ratio;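 note: HeLa cells with beta-lactamase reporter driven by heat shock elements; series mostly up to about 63 µM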)
Procedure, shortened: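 Reporter gene assay: HeLa cells stably bearing an HSE-bla construct, compound treatment 5 h at 37 C, LiveBLAzer substrate 2.5 h at RT, fluorescence intensity.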

[10] = molecular target: Peroxisome proliferator-activated receptor delta (Homo sapiens) (UniProt Q03181); assay: qHTS assay to identify small molecule agonists of the peroxisome proliferator-activated receptor delta (PPARd) signaling pathway (AID 743212; calls by dose curve)
Procedure, shortened: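 A PPARd-bla HEK293H line with beta-lactamase under an Upstream Activator Sequence is treated with compounds at 37 C. Substrate loading for 2 h at room temperature precedes the fluorescence measurement.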

[11] = molecular target: Peroxisome proliferator-activated receptor delta (Homo sapiens) (UniProt Q03181); assay: qHTS assay to identify small molecule antagonists of the peroxisome proliferator-activated receptor delta (PPARd) signaling pathway (AID 743215; active = well fitted inhibition curve with a large enough effect in the signal ratio in the repeat runs, not every such curve was filed as active; the % refers to the signal ratio;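 note: cells stimulated with agonist L165041 at 300 nM final during compound exposure; series mostly up to about 62 µM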)
Procedure, shortened: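 Antagonist-mode beta-lactamase reporter screen: HEK293H cells with UAS-bla under PPARd control, stimulated by 300 nM L165041 (final) alongside test compound for 17 h at 37 C, then FRET fluorescence after 2 h substrate incubation.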

[12] = qHTS assay to identify small molecule agonists of the farnesoid-X-receptor (FXR) signaling pathway - cell viability counter screen (AID 743218); note: nearly all actives have a fitted effect of over 45% in size
Procedure, shortened: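 In GeneBLAzer FXR-UAS-bla HEK 293T cells, compounds act for 16 h at 37 C. Cell viability is then scored in the reporter wells by CellTiter-Glo, 30 min at RT, luminescence.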

[13] = qHTS assay to identify small molecule antagonists of the farnesoid-X-receptor (FXR) signaling pathway - cell viability counter screen (AID 743221; active = well fitted cell-killing curve with a large enough effect in the repeat runs, not every such curve was filed as active; note: nearly all actives have a fitted effect of over 50% in size)
Procedure, shortened: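 Multiplexed counter screen: viability of FXR-bla HEK 293T cells under agonist stimulation by chenodeoxycholic acid (50 uM, final) and test compound for 16 h at 37 C, measured by CellTiter-Glo luminescence in the reporter wells.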

[14] = molecular target: Vitamin D3 receptor (Homo sapiens) (UniProt P11473); assay: qHTS assay to identify small molecule agonists of the vitamin D receptor (VDR) signaling pathway (AID 743222; calls by dose curve)
Procedure, shortened: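 Agonist activity measured in VDR-bla reporter cells. Exposure 16 h, 37C, 5% CO2; detection by B/G FRET substrate, 2 h RT.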

[15] = molecular target: Vitamin D3 receptor (Homo sapiens) (UniProt P11473); assay: qHTS assay to identify small molecule antagonists of the vitamin D receptor (VDR) signaling pathway (AID 743223; active = well fitted inhibition curve with a large enough effect in the signal ratio in the repeat runs, not every such curve was filed as active; the % refers to the signal ratio)
Procedure, shortened: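 Cells carrying a VDR-driven beta-lactamase reporter (VDR-bla) were co-treated with compound and 3 nM final 1alpha,25-dihydroxyvitamin D3 for 16 h at 37C; reporter activity was measured as FRET substrate fluorescence after 2 h at room temperature.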

[16] = qHTS assay to identify small molecule agonists of the peroxisome proliferator-activated receptor delta (PPARd) signaling pathway - cell viability counter screen (AID 743211); note: nearly all actives have a fitted effect of over 55% in size
Procedure, shortened: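 Counter screen for cytotoxicity run in parallel with the PPARd reporter screen. Beta-lactamase reporter HEK293H cells exposed to compounds 17 h; ATP-based CellTiter-Glo luminescence quantified viability.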

[17] = qHTS assay to identify small molecule antagonists of the peroxisome proliferator-activated receptor delta (PPARd) signaling pathway - cell viability counter screen (AID 743213); note: nearly all actives have a fitted effect of over 50% in size
Procedure, shortened: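 Luminescence from CellTiter-Glo, added after the bla read and incubated 30 min at room temperature, gives viability of HEK293H PPARd-bla cells exposed to compounds for 17 h at 37 C with 300 nM L165041.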

[18] = molecular target: Bile acid receptor (Homo sapiens) (UniProt Q96RI1); assay: qHTS assay to identify small molecule agonists of the farnesoid-X-receptor (FXR) signaling pathway (AID 743220; active = well fitted activation curve with a large enough effect in the signal ratio in the repeat runs, not every such curve was filed as active; the % refers to the signal ratio)
Procedure, shortened: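 Beta-lactamase reporter under UAS control in GeneBLAzer FXR HEK 293T cells (5000/well) measured with LiveBLAzer FRET substrate after 2 h at room temperature. Compound exposure lasted 16 h at 37C.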

[19] = molecular target: Peroxisome proliferator-activated receptor gamma (Homo sapiens) (UniProt P37231); assay: qHTS assay to identify small molecule antagonists of the peroxisome proliferator-activated receptor gamma (PPARg) signaling pathway (AID 743191; calls by dose curve; note: series mostly up to about 63 µM; nearly all actives have a fitted effect of over 30% in size)
Procedure, shortened: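 GeneBLAzer PPARg UAS-bla HEK293H cells carrying a UAS-driven beta-lactamase reporter were plated at 3000 cells/well, preincubated 5 h at 37C, then given compound for 17 h at 37C; LiveBLAzer B/G FRET substrate was read after 1 h at room temperature.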

[20] = molecular target: Bile acid receptor (Homo sapiens) (UniProt Q96RI1); assay: qHTS assay to identify small molecule antagonists of the farnesoid-X-receptor (FXR) signaling pathway (AID 743217; active = well fitted inhibition curve with a large enough effect in the signal ratio in the repeat runs, not every such curve was filed as active; the % refers to the signal ratio)
Procedure, shortened: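 Beta-lactamase reporter under UAS control in HEK 293T cells; compound exposure 16 h at 37 °C in the presence of chenodeoxycholic acid (50 uM final); signal from B/G FRET substrate after 2 h at room temperature.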
% is set by controls: 0 for no effect and ±100 for the full control effect.

Chain of Vitamin D3 receptor (Homo sapiens) (P11473 whole entry, looked up): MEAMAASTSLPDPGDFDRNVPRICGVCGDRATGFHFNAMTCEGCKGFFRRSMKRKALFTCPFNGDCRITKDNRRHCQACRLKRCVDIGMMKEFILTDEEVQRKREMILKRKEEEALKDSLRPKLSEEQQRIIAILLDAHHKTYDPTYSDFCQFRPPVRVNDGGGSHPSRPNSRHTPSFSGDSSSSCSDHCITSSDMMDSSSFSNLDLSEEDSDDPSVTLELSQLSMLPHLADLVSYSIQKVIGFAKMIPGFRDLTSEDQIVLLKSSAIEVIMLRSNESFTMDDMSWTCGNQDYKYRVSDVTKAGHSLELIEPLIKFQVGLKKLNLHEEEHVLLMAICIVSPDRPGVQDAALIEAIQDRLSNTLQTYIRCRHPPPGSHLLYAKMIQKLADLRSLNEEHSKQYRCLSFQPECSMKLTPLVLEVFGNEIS
Chain of Peroxisome proliferator-activated receptor delta (Homo sapiens) (Q03181 whole entry, looked up): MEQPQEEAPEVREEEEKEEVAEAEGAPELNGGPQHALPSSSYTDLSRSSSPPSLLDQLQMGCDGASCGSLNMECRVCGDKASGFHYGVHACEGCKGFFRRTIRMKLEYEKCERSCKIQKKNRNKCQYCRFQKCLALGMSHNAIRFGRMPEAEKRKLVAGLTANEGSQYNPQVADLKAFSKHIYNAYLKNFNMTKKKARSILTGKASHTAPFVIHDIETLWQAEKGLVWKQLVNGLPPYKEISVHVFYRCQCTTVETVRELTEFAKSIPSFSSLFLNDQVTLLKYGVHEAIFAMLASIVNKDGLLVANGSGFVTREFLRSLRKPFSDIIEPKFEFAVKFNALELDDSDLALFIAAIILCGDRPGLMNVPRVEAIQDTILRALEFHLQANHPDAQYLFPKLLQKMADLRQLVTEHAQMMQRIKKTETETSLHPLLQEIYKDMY
Chain of Peroxisome proliferator-activated receptor gamma (Homo sapiens) (P37231 whole entry, looked up): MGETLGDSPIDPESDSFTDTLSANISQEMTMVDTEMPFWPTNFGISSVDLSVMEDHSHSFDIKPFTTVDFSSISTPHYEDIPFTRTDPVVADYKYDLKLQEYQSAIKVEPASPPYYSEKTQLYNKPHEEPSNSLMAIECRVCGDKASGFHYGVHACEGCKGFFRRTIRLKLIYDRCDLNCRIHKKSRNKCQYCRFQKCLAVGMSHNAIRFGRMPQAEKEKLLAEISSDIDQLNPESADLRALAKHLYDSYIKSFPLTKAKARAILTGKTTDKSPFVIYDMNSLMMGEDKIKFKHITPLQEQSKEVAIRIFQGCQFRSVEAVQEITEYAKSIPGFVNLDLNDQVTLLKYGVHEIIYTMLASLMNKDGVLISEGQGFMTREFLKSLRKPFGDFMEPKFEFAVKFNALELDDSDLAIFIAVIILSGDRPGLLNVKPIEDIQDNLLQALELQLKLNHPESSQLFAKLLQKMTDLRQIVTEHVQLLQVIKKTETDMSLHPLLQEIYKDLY
Chain of Aryl hydrocarbon receptor (Homo sapiens) (P35869 whole entry, looked up): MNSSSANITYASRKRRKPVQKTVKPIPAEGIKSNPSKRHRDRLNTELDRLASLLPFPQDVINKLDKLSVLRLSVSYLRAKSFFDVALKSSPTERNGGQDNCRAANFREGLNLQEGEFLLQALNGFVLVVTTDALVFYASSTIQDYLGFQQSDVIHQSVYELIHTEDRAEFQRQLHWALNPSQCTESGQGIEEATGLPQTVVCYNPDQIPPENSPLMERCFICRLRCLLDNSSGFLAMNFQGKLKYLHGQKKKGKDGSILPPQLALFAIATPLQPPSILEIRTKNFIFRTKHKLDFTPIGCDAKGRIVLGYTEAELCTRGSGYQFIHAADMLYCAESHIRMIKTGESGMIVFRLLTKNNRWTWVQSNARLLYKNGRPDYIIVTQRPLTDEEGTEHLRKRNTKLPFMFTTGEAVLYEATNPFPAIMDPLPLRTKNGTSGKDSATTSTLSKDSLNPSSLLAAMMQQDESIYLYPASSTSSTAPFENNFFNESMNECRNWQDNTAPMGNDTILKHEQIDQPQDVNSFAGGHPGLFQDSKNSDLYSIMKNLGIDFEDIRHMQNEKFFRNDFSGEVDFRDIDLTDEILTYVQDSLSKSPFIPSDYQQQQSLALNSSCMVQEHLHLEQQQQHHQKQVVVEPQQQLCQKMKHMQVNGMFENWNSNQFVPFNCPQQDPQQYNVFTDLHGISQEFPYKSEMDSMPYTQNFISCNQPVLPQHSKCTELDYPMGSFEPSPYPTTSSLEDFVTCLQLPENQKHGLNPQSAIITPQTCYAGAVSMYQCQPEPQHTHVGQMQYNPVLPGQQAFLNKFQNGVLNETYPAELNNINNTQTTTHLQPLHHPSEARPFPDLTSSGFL
Chain of Bile acid receptor (Homo sapiens) (Q96RI1 whole entry, looked up): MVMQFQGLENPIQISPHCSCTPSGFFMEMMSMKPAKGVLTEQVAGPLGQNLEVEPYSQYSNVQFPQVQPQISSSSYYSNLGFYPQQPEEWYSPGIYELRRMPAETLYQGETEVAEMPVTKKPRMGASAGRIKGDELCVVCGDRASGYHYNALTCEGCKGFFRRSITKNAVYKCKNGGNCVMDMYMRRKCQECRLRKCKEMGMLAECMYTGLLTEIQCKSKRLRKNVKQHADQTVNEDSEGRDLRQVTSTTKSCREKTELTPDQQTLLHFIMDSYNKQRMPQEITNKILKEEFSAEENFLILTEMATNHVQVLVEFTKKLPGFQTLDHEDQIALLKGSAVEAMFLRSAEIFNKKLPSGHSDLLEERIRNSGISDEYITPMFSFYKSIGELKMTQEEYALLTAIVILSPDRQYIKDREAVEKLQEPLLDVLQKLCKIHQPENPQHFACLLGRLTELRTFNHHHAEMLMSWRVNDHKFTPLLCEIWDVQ

CC(Cl)C(Cl)Cl (configuration not stated)
inactive: Potency [1] | Potency [2] | Potency [3] | Potency [4] | Potency [5] | Potency [6] | Potency [7] | Potency [8] | Potency [9] | Potency [10] | Potency [11] | Potency [12] | Potency [13] | outcome [14] | outcome [15]

CC(=O)OCC(=O)[C@H]1CC[C@H]2[C@@H]3CCC4=CC(=O)CC[C@]4(C)[C@H]3CC[C@]12C
inactive: Potency [1] | Potency [2] | Potency [3] | Potency [4] | Potency [5] | Potency [7] | Potency [8] | Potency [9] | Potency [16] | Potency [10] | Potency [17] | Potency [12] | Potency [18] | Potency [13] | outcome [14] | outcome [15]

C=C(C)C(=O)OCCOC(=O)CC(C)=O
inactive: Potency [1] | Potency [2] | Potency [3] | Potency [4] | Potency [19] | Potency [6] | Potency [7] | Potency [8] | Potency [9] | Potency [16] | Potency [10] | Potency [20] | Potency [12] | Potency [18] | Potency [13]

CO/N=C1\CN(c2nc3c(cc2F)c(=O)c(C(=O)O)cn3C2CC2)CC1CN (configuration not stated)
inactive: Potency [1] | Potency [2] | Potency [3] | Potency [4] | Potency [5] | Potency [7] | Potency [8] | Potency [9] | Potency [10] | Potency [17] | Potency [11] | Potency [12] | Potency [18] | Potency [13]

COCC(O)CO (configuration not stated)
inactive: Potency [1] | Potency [2] | Potency [4] | Potency [19] | Potency [5] | Potency [6] | Potency [7] | Potency [9] | Potency [10] | Potency [17] | Potency [11]

CCCCCCCCCOC(C)=O
inactive: Potency [1] | Potency [2] | Potency [4] | Potency [19] | Potency [7] | Potency [8] | Potency [9] | Potency [16] | Potency [10] | Potency [17] | Potency [20] | Potency [12] | Potency [18] | Potency [13] | outcome [14] | outcome [15]

[O]=[Bi]
inactive: activity change, negative = cytotoxicity [1] -5.72% [at 8.47 µM] | activation [2] -0.231% [at 8.47 µM] | activation [4] -4.02% [at 7.08 µM] | ratio activity, negative = inhibition [19] 6.53% [at 5.95 µM] | activity change, negative = cytotoxicity [5] -1.71% [at 5.95 µM] | viability change, negative = cytotoxic [7] -0.248% [at 8.36 µM] | activity change, negative = cytotoxicity [8] 0.948% [at 5.95 µM] | activity change, negative = cytotoxicity [16] 2.23% [at 5.95 µM] | activation [10] 2.74% [at 5.95 µM] | viability change, negative = cytotoxic [17] -12.9% [at 6.26 µM] | ratio activity, negative = inhibition [11] 3.78% [at 6.26 µM] | viability change, negative = cytotoxic [12] 7.08% [at 5.95 µM] | activation [18] 0.937% [at 5.95 µM] | activity change, negative = cytotoxicity [13] 2.95% [at 5.95 µM] | activity change, negative = inhibition [15] 5.58% [at 6.95 µM]

CC(=N\O)/C(C)=N/O
inactive: Potency [1] | Potency [2] | Potency [4] | Potency [19] | Potency [5] | Potency [7] | Potency [9] | Potency [16] | Potency [10] | Potency [17] | outcome [15]

O=c1[nH]c2ccc(S(=O)CCN3CCC(Cc4ccc(F)cc4)CC3)cc2o1 (configuration not stated)
inactive: Potency [1] | Potency [2] | Potency [3] | Potency [5] | Potency [7] | Potency [9] | Potency [16] | Potency [17] | Potency [13]
